# In PubChem BioAssay AID1159580 (chemical genetic matrix, 2015):
# Out of some 5,500 compounds screened, about 2,000 (36%) were called active. Roughly 18% stayed inconclusive and do not appear here. The list shows a part of the results. Values without a mark were called inactive. Rule as the data show it: active = normalized growth mostly below about 0.91 (no sharp cut-off); inconclusive = no clear call, values can overlap the other calls; inactive = mostly above about 0.92.
# Experiment: chemical genetic growth profiling, strain panel (AID 1159580);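 also: tested at 20 µM; growth read once vehicle control cultures reached saturation at 30 °C; 1 = growth at the plate median or of vehicle wells; lower values mean less growth of the strain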
# Conditions: growth OD
compound,measurement,setting,value
ClC1=C(Cl)C2(Cl)C3C(Cl)C=CC3C1(Cl)C2(Cl)Cl (configuration not stated),normalized growth,"S. cerevisiae deletion strains, locus YJR075W, strain HOC1, hits give low values",1
same,normalized growth,"S. cerevisiae deletion strains, locus YKL009W, strain mrt4, hits give low values",0.957
same,normalized growth,"S. cerevisiae deletion strains, locus YKL068W, hits give low values",1
same,normalized growth,"S. cerevisiae deletion strains, locus YKL085W, strain MDH1 (second series), hits give low values",0.996
same,normalized growth,"S. cerevisiae deletion strains, locus YKL085W, strain MDH1, hits give low values",0.996
same,normalized growth,"S. cerevisiae deletion strains, locus YKL160W, strain elf1, hits give low values",0.993
same,normalized growth,"S. cerevisiae deletion strains, locus YKL190W, strain CNB1, hits give low values",0.989
same,normalized growth,"S. cerevisiae deletion strains, locus YKR001C, strain vps1, hits give low values",0.965
same,normalized growth,"S. cerevisiae deletion strains, locus YKR026C, strain gcn3, hits give low values",1.01
same,normalized growth,"S. cerevisiae deletion strains, locus YKR091W, strain srl3, hits give low values",1.01
same,normalized growth,"S. cerevisiae deletion strains, locus YLL001W, strain dnm1, hits give low values",1
same,normalized growth,"S. cerevisiae deletion strains, locus YLL026W, hits give low values",1.01
same,normalized growth,"S. cerevisiae deletion strains, locus YLL041C, strain sdh2, hits give low values",1.01
same,normalized growth,"S. cerevisiae deletion strains, locus YLR027C, strain aat2, hits give low values",0.97
same,normalized growth,"S. cerevisiae deletion strains, locus YLR039C, strain RIC1, hits give low values",1
same,normalized growth,"S. cerevisiae deletion strains, locus YLR058C, strain SHM2, hits give low values",0.986
same,normalized growth,"S. cerevisiae deletion strains, locus YLR102C, strain apc9, hits give low values",0.981
same,normalized growth,"S. cerevisiae deletion strains, locus YLR113W, strain HOG1, hits give low values",0.938
same,normalized growth,"S. cerevisiae deletion strains, locus YLR221C, strain rsa3, hits give low values",0.971
same,normalized growth,"S. cerevisiae deletion strains, locus YLR258W, strain gsy2, hits give low values",0.988
same,normalized growth,"S. cerevisiae deletion strains, locus YLR262C, strain YPT6 (second series), hits give low values",0.933
same,normalized growth,"S. cerevisiae deletion strains, locus YLR262C, strain YPT6, hits give low values",1.01
same,normalized growth,"S. cerevisiae deletion strains, locus YLR268W, strain sec22, hits give low values",0.985
same,normalized growth,"S. cerevisiae deletion strains, locus YLR320W, strain mms22, hits give low values",0.965
same,normalized growth,"S. cerevisiae deletion strains, locus YLR330W, strain CHS5, hits give low values",0.998
same,normalized growth,"S. cerevisiae deletion strains, locus YLR342W, strain FKS1 (second series), hits give low values",0.948
same,normalized growth,"S. cerevisiae deletion strains, locus YLR342W, strain FKS1, hits give low values",1.01
same,normalized growth,"S. cerevisiae deletion strains, locus YLR357W, strain rsc2, hits give low values",1
same,normalized growth,"S. cerevisiae deletion strains, locus YLR370C, strain arc18, hits give low values",0.999
same,normalized growth,"S. cerevisiae deletion strains, locus YLR371W, strain rom2, hits give low values",0.973
same,normalized growth,"S. cerevisiae deletion strains, locus YLR384C, strain iki3, hits give low values",1.01
same,normalized growth,"S. cerevisiae deletion strains, locus YLR418C, strain cdc73, hits give low values",0.977
same,normalized growth,"S. cerevisiae deletion strains, locus YML016C, strain PPZ1, hits give low values",0.992
same,normalized growth,"S. cerevisiae deletion strains, locus YML032C, strain rad52, hits give low values",0.968
same,normalized growth,"S. cerevisiae deletion strains, locus YML120C, strain ndi1, hits give low values",1
same,normalized growth,"S. cerevisiae deletion strains, locus YML124C, strain tub3, hits give low values",0.978
same,normalized growth,"S. cerevisiae deletion strains, locus YMR058W, strain fet3, hits give low values",0.998
same,normalized growth,"S. cerevisiae deletion strains, locus YMR078C, strain ctf18, hits give low values",0.959
same,normalized growth,"S. cerevisiae deletion strains, locus YMR125W, strain sto1, hits give low values",1.01
same,normalized growth,"S. cerevisiae deletion strains, locus YMR129W, hits give low values",1.01
same,normalized growth,"S. cerevisiae deletion strains, locus YMR205C, strain PFK2, hits give low values",0.947
same,normalized growth,"S. cerevisiae deletion strains, locus YMR223W, strain ubp8, hits give low values",0.95
same,normalized growth,"S. cerevisiae deletion strains, locus YMR231W, strain pep5, hits give low values",0.987
same,normalized growth,"S. cerevisiae deletion strains, locus YMR263W, strain SAP30, hits give low values",0.999
same,normalized growth,"S. cerevisiae deletion strains, locus YMR307W, strain GAS1, hits give low values",1.06
same,normalized growth,"S. cerevisiae deletion strains, locus YNL067W, strain RPL9B, hits give low values",1
same,normalized growth,"S. cerevisiae deletion strains, locus YNL071W, strain lat1, hits give low values",1.02
same,normalized growth,"S. cerevisiae deletion strains, locus YNL128W, strain TEP1, hits give low values",0.987
same,normalized growth,"S. cerevisiae deletion strains, locus YNL153C, strain GIM3, hits give low values",0.989
same,normalized growth,"S. cerevisiae deletion strains, locus YNL183C, strain NPR1, hits give low values",0.962
same,normalized growth,"S. cerevisiae deletion strains, locus YNL209W, strain ssb2, hits give low values",0.997
same,normalized growth,"S. cerevisiae deletion strains, locus YNL233W, strain BNI4, hits give low values",0.978
same,normalized growth,"S. cerevisiae deletion strains, locus YNL248C, strain rpa49, hits give low values",0.996
same,normalized growth,"S. cerevisiae deletion strains, locus YNL250W, strain rad50, hits give low values",0.99
same,normalized growth,"S. cerevisiae deletion strains, locus YNL271C, strain bni1, hits give low values",0.984
same,normalized growth,"S. cerevisiae deletion strains, locus YNL298W, strain CLA4, hits give low values",0.977
same,normalized growth,"S. cerevisiae deletion strains, locus YNL307C, strain MCK1, hits give low values",0.885 (active)
same,normalized growth,"S. cerevisiae deletion strains, locus YNL322C, strain KRE1 (second series), hits give low values",0.982
same,normalized growth,"S. cerevisiae deletion strains, locus YNL322C, strain KRE1, hits give low values",1
same,normalized growth,"S. cerevisiae deletion strains, locus YNR049C, strain mso1, hits give low values",1
same,normalized growth,"S. cerevisiae deletion strains, locus YNR052C, strain pop2, hits give low values",0.964
same,normalized growth,"S. cerevisiae deletion strains, locus YOL006C, strain TOP1, hits give low values",0.97
same,normalized growth,"S. cerevisiae deletion strains, locus YOL012C, strain htz1",0.908
same,normalized growth,"S. cerevisiae deletion strains, locus YOL147C, strain pex11, hits give low values",0.989
same,normalized growth,"S. cerevisiae deletion strains, locus YOR001W, strain rrp6, hits give low values",1.01
same,normalized growth,"S. cerevisiae deletion strains, locus YOR061W, strain CKA2, hits give low values",0.993
same,normalized growth,"S. cerevisiae deletion strains, locus YOR069W, strain VPS5, hits give low values",0.982
same,normalized growth,"S. cerevisiae deletion strains, locus YOR070C, strain gyp1, hits give low values",1.01
same,normalized growth,"S. cerevisiae deletion strains, locus YOR080W, strain dia2, hits give low values",0.995
same,normalized growth,"S. cerevisiae deletion strains, locus YOR083W, strain WHI5, hits give low values",0.974
same,normalized growth,"S. cerevisiae deletion strains, locus YOR106W, strain vam3, hits give low values",0.942
same,normalized growth,"S. cerevisiae deletion strains, locus YOR136W, strain idh2, hits give low values",0.963
same,normalized growth,"S. cerevisiae deletion strains, locus YOR144C, strain elg1, hits give low values",0.977
same,normalized growth,"S. cerevisiae deletion strains, locus YOR184W, strain ser1, hits give low values",0.886
same,normalized growth,"S. cerevisiae deletion strains, locus YOR231W, strain MKK1, hits give low values",1.02
same,normalized growth,"S. cerevisiae deletion strains, locus YOR265W, strain rbl2, hits give low values",1.01
same,normalized growth,"S. cerevisiae deletion strains, locus YOR270C, strain vph1, hits give low values",0.82
same,normalized growth,"S. cerevisiae deletion strains, locus YOR290C, strain snf2, hits give low values",0.939
same,normalized growth,"S. cerevisiae deletion strains, locus YOR316C, strain cot1, hits give low values",0.985
same,normalized growth,"S. cerevisiae deletion strains, locus YPL051W, strain arl3, hits give low values",0.996
same,normalized growth,"S. cerevisiae deletion strains, locus YPL055C, strain LGE1, hits give low values",1
same,normalized growth,"S. cerevisiae deletion strains, locus YPL078C, strain atp4, hits give low values",1
same,normalized growth,"S. cerevisiae deletion strains, locus YPL106C, strain sse1, hits give low values",0.963
same,normalized growth,"S. cerevisiae deletion strains, locus YPL240C, strain hsp82, hits give low values",0.999
same,normalized growth,"S. cerevisiae deletion strains, locus YPL241C, strain CIN2, hits give low values",0.993
same,normalized growth,"S. cerevisiae deletion strains, locus YPL256C, strain CLN2, hits give low values",1.02
same,normalized growth,"S. cerevisiae deletion strains, locus YPR119W, strain clb2, hits give low values",0.987
same,normalized growth,"S. cerevisiae deletion strains, locus YPR141C, strain kar3, hits give low values",0.982
same,normalized growth,"S. cerevisiae deletion strains, locus YPR163C, strain tif3, hits give low values",0.981
same,normalized growth,"S. cerevisiae deletion strains, locus YPR167C, strain met16, hits give low values",0.976
same,normalized growth,"S. cerevisiae deletion strains, strain wtn01, hits give low values",0.97
same,normalized growth,"S. cerevisiae strains, strain wild type, hits give low values",1
